These results are taken from PubChem BioAssay.

Each structure is given as a SMILES string. Active and inactive are the calls of the source.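 How the source made its calls: active means inhibition above 20% together with a positive visual image hit; inconclusive means visual image hit but inhibition not above 20%; inactive means no visual image hit.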

This experiment can be described thus: inhibitors of TNFa-induced NFkB p65 translocation, primary screen, imaging, HUVEC, MLSMR starter and 10KST1 sets (AID 438).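 Further: compound added about 3h40 before a 20 min TNFalpha stimulation.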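 On inhibition: signal is the nuclear over cytoplasmic p65 intensity ratio per well.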 To be noted: HUVEC TNFa-induced p65 nuclear translocation; cell count: measured here: nuclei count (cytotoxicity indicator), at 2.08 µM; inhibition: at 2 µM, stronger effect = higher value, 0% TNFa-plus-vehicle, 100% no-TNFa wells.
As to `Cc1nnc(N2CCOCC2)c2ccccc12`, the inhibition is -0.6% (inactive) and the cell count came out at 590.
In the case of `CCOc1ccc2c(c1)n([O-])c1c([n+]2=O)CCCC1`, the cell count worked out at 345 and the inhibition is 6.9% (inactive).
On to `C[N+]1(CCNC(=O)/C=N/O)CCCCC1`, for which the inhibition is -0.1% (inactive) and the cell count came out at 468.
As for `Cc1ccc(C(=O)NCCCNCCCNC(=O)c2ccc(C)nc2)cn1`, the cell count amounted to 393 and the inhibition was -2.8% (inactive).
As for `CCCCCOc1ccccc1C(=O)NCCCC(=O)O`, the cell count is 352 and the inhibition was -4.8% (inactive).
In the case of `CCN(CC)c1nc(C)c2c(c1C#N)CC(C)(C)OC2`, the cell count worked out at 491 and the inhibition is -5.9% (inactive).
For the molecule `Cn1ncc(N=Cc2ccccc2O)c1C(=O)N1CCOCC1`, the cell count was determined as 723 and the inhibition is 6.6% (inactive).
As for `CN1CCN(c2c3c(c(C#N)c4nc5ccccc5n24)CCCC3)CC1`, the inhibition was 0.8% (inactive) and the cell count came out at 514.
For `CC(C(=O)NC(=O)NCc1ccccc1)N1C(=O)c2ccccc2C1=O` (stereo not given), the cell count came out at 655 and the inhibition is 6.1% (inactive).
On to `COC(=O)c1cc(Br)c(=O)n(-c2cc(C)on2)c1`, for which the cell count came out at 650 and the inhibition is -3.9% (inactive).
In the case of `CCOC(=O)c1[nH]c2ccc(OC)cc2c1NC(=O)CCN1CCCC(C)C1` (stereo not given), the inhibition was -0.1% (inactive) and the cell count came out at 521.
Consider `COc1cccc(C(=O)c2sc(NC(C)C)nc2N)c1`, for which the inhibition is -11.5% (inactive) and the cell count worked out at 637.
For the molecule `CCOc1ccc(-c2nc(C#N)c(N3CCN(CC)CC3)o2)cc1`, the inhibition is 0.1% (inactive) and the cell count stood at 416.
For `CCC(CC)n1[nH]c(=O)cc1N`, the cell count was 392 and the inhibition was -15.4% (inactive).
As for `CC1(C)Cc2nc(NCCN3CCOCC3)c(C#N)cc2CO1`, the cell count was 586 and the inhibition is -8.3% (inactive).
Consider `COc1ccc2nc(/N=C(\N)NC(=O)C(C)(C)C)nc(C)c2c1`, for which the cell count was determined as 503 and the inhibition was -6.3% (inactive).
For `CC(C)CNc1nc2c(c(=O)n(C)c(=O)n2C)n1Cc1cccc(Br)c1` the same measures were 696 and 0.6% (inactive).
Consider `COc1ccccc1C(=O)Nc1cc(Cl)ccc1O`, for which the cell count amounted to 582 and the inhibition was -2.4% (inactive).
On the same counts, the results for `c1ccc(-n2ncc3c(N4CCCC4)ncnc32)cc1` are 589 and -7% (inactive).
Consider `NC(=O)C1CCN(CCC(=O)Nc2ccc(Br)cc2)CC1`, for which the cell count came out at 619 and the inhibition was -14.3% (inactive).
Take `CCCCC(=O)c1c(C)cc(C)[nH]c1=O`: the inhibition was -6.7% (inactive) and the cell count stood at 721.
`C/C(NC(=O)c1cccs1)=C1\C(=O)C[C@@H]2[C@H]1C2(C)C`: the cell count was determined as 562 and the inhibition was -1.6% (inactive).
Regarding `CC1CCN(c2[nH]c(=S)c(C#N)c3c2CCCC3)CC1`, the cell count came to 383 and the inhibition is -5.9% (inactive).
Regarding `CCC(=O)Nc1ccc(-c2nnc(SCC(=O)NCC3CCCO3)n2C)cc1` (stereo not given), the inhibition was -4.5% (inactive) and the cell count was determined as 656.
For the molecule `Cc1nnc(N2CCCCC2)c2ccccc12`, the inhibition was -5.6% (inactive) and the cell count came out at 511.
For `Cc1cccc(-n2ncc3c(NCCN4CCOCC4)ncnc32)c1` the same measures were -8.2% (inactive) and 596.
In the case of `N#CCCN(C(=O)c1ccco1)c1ccccc1`, the cell count was determined as 600 and the inhibition was 3.1% (inactive).
As to `N#Cc1c(N)nc(SCC(=O)NCc2ccc3c(c2)OCO3)c(C#N)c1-c1cccs1`, the inhibition is -0.3% (inactive) and the cell count came to 577.
On the same counts, the results for `CCC1CC2(C)NC(=O)c3c(sc4c3CC(C)(C)OC4)N2C1=O` (stereo not given) are -0.8% (inactive) and 497.
Take `C=CCN=C(C)C1=C(O)CCC1=O`: the cell count was 637 and the inhibition was 3.3% (inactive).
Turning to `Cc1ccc(-n2ncc3c(NCc4cccnc4)ncnc32)c(C)c1`, the inhibition was -10.1% (inactive) and the cell count was 623.
Consider `Clc1ccc(COc2ccccn2)c(Cl)c1`, for which the inhibition is 2.8% (inactive) and the cell count is 600.
Regarding `Cc1cc(=O)oc(C)c1C(=O)Nc1ccc2nsnc2c1`, the cell count was found to be 517 and the inhibition was -2% (inactive).
`O=C(C1CCCCC1)N1CCCn2c1nc1ccccc12`: the inhibition is -4.2% (inactive) and the cell count is 466.
For `CCc1nc(NCC2CCCO2)c(C#N)c2c1COC(C)(C)C2` (stereo not given) the same measures were -12.7% (inactive) and 550.
With `CCc1nc(N2CCOCC2)c(C#N)c2c1CCCC2`, the cell count came out at 397 and the inhibition was -6.2% (inactive).
`CCc1cc(=O)oc2cc(C)c(CN3CCCC(C)C3)c(O)c12` (stereo not given): the cell count is 539 and the inhibition was -7.1% (inactive).
In the case of `C=CCN=C(NC#N)SCCc1ccccc1`, the cell count was 587 and the inhibition was -16.1% (inactive).
Turning to `CCN(CC)CCN1C(=O)c2ccccc2NC1c1cc(OC)c(OC)c(OC)c1` (stereo not given), the inhibition was -13.1% (inactive) and the cell count came out at 672.
For the molecule `COc1ccc(C2C(C#N)=C(N)Oc3cc(C)n(CCN4CCOCC4)c(=O)c32)cc1OC` (stereo not given), the cell count came out at 520 and the inhibition is -5.9% (inactive).
